Results from ChEMBL document CHEMBL4513216, “Probing the Open Global Health Chemical Diversity Library for Multistage-Active Starting Points for Next-Generation Antimalarials” (ACS Infect Dis, 2020).
Out of some 69,000 compounds screened, about 8,600 (12%) showed an effect of 50% or more. What follows is part of a selection rich in strong results, with near analogues and random picks from the rest.

test system: Plasmodium berghei; experiment: Screen against P. berghei liver stage (PbLuc), transformed with Luciferase, at 10uM; assay type: functional, HepG2; conditions: tested at 10 uM

Row | SMILES | INHIBITION [%]
1 | Cc1cnn(CC2CN(CC(=O)NCc3ccco3)CCO2)c1 (stereo unspecified) | 11.2
2 | COC(=O)c1ccc(Cn2cccc(C(F)(F)F)c2=O)c(OC)c1 | 33.1
3 | Cn1ncc2c1CN(C(=O)Cc1ccccn1)CC2COCC1CC1 (stereo unspecified) | 64.9
4 | O=C(Nc1ccccc1F)C1CSCN1C(=O)CCc1ccco1 (stereo unspecified) | -39.2
5 | OCC1CCCN1c1cc(NCCc2nccs2)ncn1 (stereo unspecified) | -0.71
6 | Cc1cc(NC(=O)c2nc(N3CCCC3)ncc2Cl)nc(C(C)C)n1 | 66.8
7 | CN(C)S(=O)(=O)N1CC[C@]2(O)CCN(CCc3cccc(F)c3)C[C@@H]2C1 | 3.96
8 | Cn1nc2c(cc1=O)CN(Cc1nc(-c3ccoc3)no1)CC2 | -7.16
9 | CO[C@@H]1CC[C@H]2[C@H]1OCCN2S(=O)(=O)C1CC1 | -15.2
10 | CC(C)c1ccccc1NC(=O)N1C[C@H]2CC[C@@H](C1)N(C)C2=O | -14.5
11 | CC(C)N1CCC(CC(=O)N2CCN(Cc3nccn3C)CC2)CC1 | 58.5
12 | CN(C)C(=O)COC1COC2(CCN(c3cnccn3)CC2)C1 (stereo unspecified) | 21.6
13 | CCCn1c(C)c(CC(=O)NCCC(N)=O)c2c1CC(C)(C)CC2=O | 69.6
14 | CN1CCC(N(CCc2ccccc2)C(=O)c2ccc(CO)cc2)CC1 | 25.2
15 | Cc1ccc(CN2CCOC3(CCN(C(=O)N4CCCC4)CC3)C2)cc1 | 15.7
16 | Cc1nn(C)c(Cl)c1C1CCCN1Cc1nnc(C2CC2)o1 (stereo unspecified) | -31.1
17 | CC(=O)N(C)Cc1ccccc1NC(=O)c1cnn(C)c1C | -18.7
18 | Cc1cccc(C(=O)N2CCCC[C@]3(C)NC(=O)CCC[C@H]23)n1 | 31.6
19 | Cc1cc(C)n(-c2ccc(C(=O)NCC(CO)Cc3cccs3)cc2)n1 (stereo unspecified) | 23.9
20 | CCc1nc(CN(C(C)=O)C2CCN(CCc3cccs3)C2)no1 (stereo unspecified) | 36.1
21 | Cc1ccccc1N1CCN(C(=O)c2cnc(C3CC3)nc2)C(C)C1 (stereo unspecified) | 43
22 | COCCN1CC(C(=O)NCc2cccnc2-n2cccn2)CC1=O (stereo unspecified) | -29.8

Row | SMILES | INHIBITION [%]
23 | O=C(CN1C=Nc2ccccc2S1(=O)=O)NCCCc1ccccc1 | 55.2
24 | Cc1cn2c(n1)C(CNCc1ccc(C)s1)CCC2 (stereo unspecified) | 51.1
25 | Cc1nc(NCCc2noc(C3CCCO3)n2)c2sccc2n1 (stereo unspecified) | 82.2
26 | O=C(c1ccc2nccnc2c1)N1CCN(CCO)[C@@H]2CS(=O)(=O)C[C@@H]21 | 41.5
27 | COc1cc(CCC(=O)N2CCC(c3cnccn3)CC2)on1 | 36.15
28 | Cn1cc(Nc2cccc(C(=O)N(CC(N)=O)C3CCCC3)c2)cn1 | 82.2
29 | O=C(Nc1ccccc1)C1CCCN(c2cc(-n3cncn3)ncn2)C1 (stereo unspecified) | 50.2
30 | NS(=O)(=O)N1CCc2ccc(NC(=O)CC(F)(F)F)cc21 | 63.3
31 | CCCN1CCC(CC(=O)N(C)C(C)c2cncs2)CC1 (stereo unspecified) | 6.33
32 | O=C1CC(N(C(=O)CCc2c[nH]c3ccccc23)C2CC2)C(=O)N1 (stereo unspecified) | 41.8
33 | CC(c1ccncc1)n1cc2nc(N(C)C)[nH]cc-2c1=O (stereo unspecified) | -27.5
34 | O=C(CCc1ccncc1)NCc1csc(Br)c1 | -6.14
35 | O=C(NCCNc1cnccn1)c1scnc1Cl | 53.3
36 | O=S(=O)(NCc1ccccc1Cn1cncn1)N1CCCCCC1 | 34.7
37 | COc1ccc(N(C(=O)Cc2ccc(C)nc2)C(C)C)cc1F | -75
38 | CCOc1ccnc(N2CCCN(c3nc(C4CC4)ns3)CC2)n1 | -75.5
39 | Cc1ccsc1CNC(=O)Nc1ccn(CCN2CCOCC2)n1 | 64
40 | Cc1cc(C2CCCN(CCCS(N)(=O)=O)C2)n[nH]1 (stereo unspecified) | 16.8
41 | Cc1nn(Cn2ccc(C(=O)N3CCCC3)n2)c(C)c1Cl | 7.92
42 | CN(C)CCN1C[C@@H]2CN(C(=O)C3CC=CC3)C[C@@H]2C1=O | 8.31
43 | COc1ccccc1N1CC(NC(=O)Cn2cc(C(C)C)nn2)CC1=O (stereo unspecified) | -14.2
44 | CC(C(=O)O)n1nc(C(F)(F)F)c(Br)c1C1CC1 (stereo unspecified) | 38.3

Row | SMILES | INHIBITION [%]
45 | c1cncc(-c2ncnc3c2CCN(Cc2ccsc2)CC3)c1 | 3.58
46 | Cc1cnn(-c2cccc(N3CCCCC3)n2)c1 | 39.3
47 | Cc1cc(NCC2CCS(=O)(=O)C2)n2nc(C)cc2n1 (stereo unspecified) | 47
48 | O=C1CCC2(CCC(NCc3ccc4c(c3)OCO4)CC2)N1 (stereo unspecified) | 30.9
49 | CN(C)C(=O)c1cc2ncc(C(=O)NC3CCCC3)cc2n1C | -71.5
50 | Cn1cccc1C(=O)N1CCCCC1c1[nH]ncc1S(C)(=O)=O (stereo unspecified) | 4.08
51 | CN(Cc1nc(N2CCCC2)ncc1-c1ccncc1)C(=O)C(C)(C)C | 21.6
52 | O=S(=O)(C1CC1)N1CCC2(CN(c3ccccn3)C2)C1 | 24.9
53 | CCN(c1ccc(C(=O)NCCCN2CCCCC2)cc1)S(=O)(=O)CC | 21.7
54 | CC(C)c1cc(NC(=O)CN2CCn3c(nnc3C3CC3)C2)on1 | 7.5
55 | O=C(CN1CCCC(Cn2cncn2)C1)NCCC1=CCCCC1 (stereo unspecified) | 37.9
56 | CC(C)=CCN1C[C@@H]2CC[C@H]1CN(C(=O)c1ccc(S(N)(=O)=O)cc1)C2 | 39.4
57 | CCCc1nc(NCCCOC)c2c(n1)c(C)nn2CC | 29.18
58 | O=C1CNc2ncnc(Nc3cnn(Cc4ccccc4F)c3)c2N1 | 33.5
59 | CN(C)C(=O)N1CCN(CCCc2ccccc2)[C@H]2CS(=O)(=O)C[C@H]21 | -11.5
60 | CCC1=N[C@@]2(CC[C@@H]3CN(CC(=O)N(C)C)C[C@@H]32)C(=O)N1CC(C)C | 29
61 | Cc1cc(=O)n(CC(=O)NCCC(C)C)c(-c2cccc(Cl)c2)n1 | 48.5
62 | c1cnc(-c2nc(CN3CCCC(N4CCCC4)C3)cs2)nc1 (stereo unspecified) | -16.817
63 | CC1CCN(c2cc(CCC3CCCN3)ncn2)CC1 (stereo unspecified) | 34
64 | Cc1ccsc1C(=O)N1CCN(Cc2cscn2)CC1 | -6.14
65 | CS(=O)(=O)N1C[C@H]2CCC[C@@]2(COc2ccccn2)C1 | 33
66 | COCCNC(=O)Nc1ccc(-n2cncn2)c(F)c1 | 58.2
